# Screening results (PubChem)
# Abs 340nm – compound light absorbance at 340 nm, profiling panel, artefact control, biochemical, MLSMR library, data from PS, PMK, MK assays | compound absorbance at 340 nm, fold over control | fold change at 10 µM | 65,000 tested, under 10 active;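 active = at 10 µM dose, initial 340 nm absorbance at least 2 fold that of control wells; inactive = change under 2 fold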;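 also: initial absorbance extrapolated from kinetic A340 decline of NADH oxidation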
# Spn PMK inh – S. pneumoniae PMK inhibitors, primary screen, biochemical, mevalonate pathway, pilot trial included. phosphomevalonate kinase (Streptococcus pneumoniae D39). AID 539, 2006. purified PMK, PK/LDH-coupled NADH absorbance 340 nm. 65,000 compounds, 0.49% hits. inhibition, % at 10 µM;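 active = top-ranked compounds by inhibition in the single 10 µM screen, taking a fixed number of the strongest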;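 also: 0% = full reaction with DMSO carrier and 100% = background rate without enzyme reaction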
# NADH coupling – inhibitors of PK/LDH coupling enzymes, profiling panel, artefact control, biochemical, MLSMR library; 65,000 compounds, 0.02% hits; coupled PK/LDH NADH assays, four targets; IC50, µM (doses to about 10 µM), for the others: at the highest dose inhibition;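 active = single-dose screening hits from any of four coupled enzyme assays that gave an IC50 when retested across doses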;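 also: the DPM-DC format reads NADH fluorescence rather than 340 nm absorbance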
# Spn MK inh – S. pneumoniae MK inhibitors, primary screen, biochemical, PK/LDH-coupled NADH absorbance; purified MK, PK/LDH-coupled NADH absorbance 340 nm; inhibition, % at 10 µM; 65,000 compounds, 0.48% hits; AID 555, 2006;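 active = ranked among the strongest by inhibition in the single 10 µM screen, a fixed top-ranked set picked for dose follow-up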
# Spn DPM-DC inh – S. pneumoniae DPM-DC inhibitors, primary screen, biochemical, PK/LDH-coupled NADH fluorescence; diphosphomevalonate decarboxylase (Streptococcus pneumoniae D39); 65,000 compounds, 0.49% hits; purified DPM-DC; calls only at 10 µM;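 active = the 320 compounds with the highest percent inhibition in the single-dose primary screen, excluding strongly autofluorescent ones, cut at about 32% in these data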;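 also: kinetic rate of NADH fluorescence loss reporting ADP formed by the decarboxylase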
# Fluor 339 460 – intrinsic fluorescence of library compounds, ex339/em460 – biochemical, MLSMR library, data from DPM-DC assay, artefact control, profiling panel. fluorescence fold increase at 10 µM. AID 709, 2007. 65,000 compounds, 5.5% hits. compound autofluorescence, ex339/em460 nm, NADH buffer; hits give high values; 1 = no-compound wells, NADH background;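 active = at 10 µM, mean starting fluorescence two-fold or more over control wells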;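 also: signal is the first read of a kinetic run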
# An asterisk follows results filed as active; i = inactive; . = no result shown; + = active, no number. The list is not random: actives were taken first. Their share in the collection is about 6.8%.
SMILES,Abs 340nm,Spn PMK inh,NADH coupling,Spn MK inh,Spn DPM-DC inh,Fluor 339 460
CCOC(=O)CC(=O)CSc1nnc2c(n1)[nH]c1ccccc12,1.19,34.0*,11.0%,0.0,i,1
COCCNCC#CCOc1ccc(OC)cc1,1.06,7.0,6.0%,11.0,i,1.07
COc1ccc(CNc2oc(C)nc2C#N)cc1,1.02,8.0,5.0%,7.0,i,1
COc1ccccc1CN1CC(C(=O)NC2CCCCC2)CC1=O (centres undefined),0.99,16.0,6.0%,3.0,i,1.05
COc1ccc(NC(=O)C2CC(=O)OC2(C)C)cc1 (centres undefined),1,0.0,1.0%,1.0,.,2.25*
CCCc1nnc(NC(=O)c2c(O)c3cccc4c3n(c2=O)CC4)s1,1.04,15.0,16.0%,5.0,i,1.69
Cc1nc2nc(C)c(CCC(=O)N3CCOCC3)c(C)n2n1,1,6.0,15.0%,4.0,+,0.68
Nc1c(S(=O)(=O)c2ccccc2)c2nc3ccccc3nc2n1/N=C/c1cccc(O)c1,1.1,4.0,7.0%,10.0,.,3.72*
CCCCC(=O)Nc1cccc(-c2nc3ncccc3o2)c1,1.04,14.0,17.0%,11.0,i,2.27*
O=C(O)C(CC(=O)N1CCOCC1)NCc1ccccc1 (centres undefined),1.05,6.0,8.0%,15.0,i,1.09
Cc1nc(N2CCN(c3ccccc3)CC2)nc2c1C(=O)CC(c1ccccc1)C2 (centres undefined),1,2.0,2.0%,4.0,i,1.22
COc1ccc2nc(CC(C)(C)CC(=O)O)c[n+]([O-])c2c1,1.01,7.0,6.0%,13.0,.,2.87*
O=C1CC(C(=O)Nc2ccccc2C(=O)O)C(c2ccccc2)O1 (centres undefined),1.03,8.0,3.0%,1.0,i,1.18
Cc1cc2cc(CNC(=O)CC(C)C)ccc2n1C,1,15.0,7.0%,5.0,i,1.09
COc1ccc(OC)c(C2C(C#N)=C(N)Oc3c2c(C)nn3-c2cccc(Cl)c2)c1 (centres undefined),1,4.0,5.0%,12.0,i,1.24
CCOC(=O)c1cnc2c(C(=O)OC)cccc2c1NCc1ccco1,1.12,5.0,6.0%,6.0,.,3.39*
CCOc1cc(S(=O)(=O)NCc2ccco2)c(OCC)cc1-n1cnnn1,1.02,13.0,10.0%,7.0,.,3.21*
CC(=O)N1CCC2(CC1)CC(=O)c1cc(OCC(=O)NCc3ccc(C)cc3)ccc1O2,1.02,12.0,3.0%,0.0,.,3.48*
CCCCNC(=O)c1ccc2nc(-c3ccco3)c(-c3ccco3)nc2c1,1.1,7.0,20.0%,17.0,+,1.86
COCCCNC(=O)c1ccccc1NS(C)(=O)=O,1.08,3.0,5.0%,6.0,.,3.35*
CCOC(=O)CCSc1nc(C)c2ccccc2n1,1.08,9.0,3.0%,0.0,i,1.18
CN(Cc1ccco1)C(=O)c1ccc(N2CCCC2=O)cc1,1.02,11.0,4.0%,0.0,i,1.05
O=c1c2ccccc2nc(COc2ccccc2)n1/N=C/c1ccco1,1.03,6.0,6.0%,11.0,i,1.05
COc1cccc(CNC(=O)C2CCCN(c3nn4c(=O)cc(C)nc4s3)C2)c1 (centres undefined),1.02,27.0*,9.0%,0.0,i,1.08
CCn1c2ccccc2c2cc(C3C(C#N)=C(N)OC4=C3C(=O)CC(C)(C)C4)ccc21 (centres undefined),0.97,2.0,4.0%,9.0,i,1.05
SMILES,Abs 340nm,Spn PMK inh,NADH coupling,Spn MK inh,Spn DPM-DC inh,Fluor 339 460
CCCCNC(=O)c1c(N)n(/N=C/c2cccnc2)c2nc3ccccc3nc12,1.05,2.0,6.0%,11.0,i,1.25
C=CCc1c(C)nc2c(C(=O)O)cnn2c1C,1.01,14.0,5.0%,0.0,i,1.89
Cc1cccc(C(=O)Nc2ccccc2C(=O)OCc2c(C)noc2C)c1,1.03,20.0,21.0%,42.0*,i,1.27
CC(C)C(=O)N(Cc1cc2ccccc2[nH]c1=O)C(C)C,1.03,6.0,5.0%,9.0,i,1.25
CC(=O)Nc1cccc(NC(=O)CSc2nn3c(=O)c(C)nnc3s2)c1,1.02,5.0,13.0%,0.0,i,1.35
COc1ccc(OC)c(NC(=O)COC(=O)c2ccc(S(=O)(=O)N3CCOCC3)cc2)c1,1.01,15.0,7.0%,6.0,i,1.03
CC(=O)N1CCC2(CC1)CC(=O)c1cc(OCC(=O)NCc3ccco3)ccc1O2,1,12.0,6.0%,0.0,.,3.39*
Cc1nc2oc3c(NCc4ccccn4)ncnc3c2c2c1COC(C)(C)C2,1,3.0,5.0%,0.0,+,1.86
CC(=O)Nc1nn(C)c2nc3cc(C)ccc3cc12,1.07,3.0,9.0%,11.0,i,1.99
c1ccc(OCc2nc(-c3ccccc3)no2)cc1,1.01,1.0,1.0%,2.0,i,1.07
CC(C)CC(=O)NCC(C)NC(=O)CC(C)C (centres undefined),1.01,10.0,17.0%,8.0,+,1.2
CCOC(=O)C1Cc2cc3c(cc2C1=O)CC(C(=O)OCC)C3=O (centres undefined),1.09,2.0,1.0%,0.0,.,3.73*
N#Cc1nc(-c2cccs2)oc1N1CCN(c2ccccc2)CC1,1.04,7.0,7.0%,6.0,.,3.69*
COc1ccc(-n2nc(C(=O)NCc3ccco3)c3c4ccccc4n(C)c3c2=O)cc1Cl,1.08,16.0,20.0%,11.0,+,3.59*
Cn1c(O)c(C=NC(CC(N)=O)C(=O)O)c(=O)n(C)c1=O (centres undefined),1.01,13.0,8.0%,10.0,i,1.16
Cc1cc(C)c2c(N)c(C(=O)N3CCN(c4ncccn4)CC3)sc2n1,1.01,10.0,9.0%,13.0,i,2.2*
CCOC(=O)C1=C(C)NC(C)=C(C(=O)OCC)C1c1cc2ccc(C)cc2[nH]c1=O,1.1,11.0,19.0%,9.0,+,2.18*
COc1ccc(C2C3=C(CC(C)(C)CC3=O)N(CCN3CCOCC3)C3=C2C(=O)CC(C)(C)C3)cc1,1.02,0.0,6.0%,0.0,i,3.36*
CC1=C(C(=O)OC(C)C)C(/C=C/c2ccccc2)NC(=O)N1 (centres undefined),1,11.0,5.0%,4.0,i,1.06
CCOC(=O)c1ccc(Nc2cc(C)nc(N3CCOCC3)n2)cc1,1.11,5.0,9.0%,7.0,i,2.96*
Cc1cccn2c(=O)c3cc(C(=O)NC4CCS(=O)(=O)C4)sc3nc12 (centres undefined),1.09,9.0,6.0%,3.0,.,2.12*
